The values that follow come from PubChem BioAssay (EPA / NIEHS).

The structures appear in SMILES notation. Activity calls are given as the source filed them. Rule for the calls: active = hit-call score of the fitted dose curve at least 0.9, where 1 is the maximum; inactive = score below 0.9.

Read-out in this assay: Cyclin D2 (CCND2), CCND2 (gene 894)
The experiment in a line: LTEA_HepaRG_CCND2: Life Technologies and Expression Analysis (LTEA) Assay for Cyclin D2 (CCND2) using HepaRG (AID 2283449).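 Note: CCND2 transcript measured by TaqMan qRT-PCR and normalised to three housekeeping genes.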 To be noted: mRNA level, 48 h; actives raise or lower the signal. Here is the method: LTEA_HepaRG is a cell based, multiplexed-readout assay that uses HepaRG, a human liver cell line, with measurements taken at 48 hours after chemical dosing on a 96-well plate.LTEA_HepaRG_CCND2 is one of 102 assay component(s) measured in the LTEA HepaRG cell culture assay. It is a marker of Cell proliferation, survival, death.Data from the assay component LTEA_HepaRG_CCND2 was analyzed into 1 endpoint. This assay endpoint, LTEA_HepaRG_CCND2, was analyzed with bidirectional fitting relative to DMSO as the negative control and baseline of activity. Using a type of inducible reporter, measures of mRNA induction for gain or loss-of-signal activity can be used to understand regulation of transcription factor activity. To generalize the intended target to other relatable targets, this assay endpoint is annotated to the cell cycle intended target family, where the subfamily is Cell proliferation, survival, death.
A total of 1060 chemcials from the ToxCast library were tested in eight-point concentration-response experiments. Cell culture and cytotoxicity assays were conducted at Thermo Fisher Scientific's Custom Services facility (Madison, WI). A single lot of human HepaRG cells (Thermo Fisher Scientific, Frederick, MD) was used for the cell culture experiments. 96-well format collagen type I coated plates of human HepaRG cells were prepared using established methods. Briefly, cryopreserved HepaRG cells were thawed, plated at a density of approximately 100,000 cells/well in HepaRG Thaw, Plate, and General Purpose media (HPRG770, Thermo Fisher Scientific), and incubated for 48 hours. 0.5% DMSO was selected as vehicle control to balance the requisite need of DMSO in HepaRG cultures to maintain differentiation (for example, baseline metabolism, proportions of hepatocytes vs. cholangiocytes), while enabling further hepatic receptor pathway activation (for example, PXR and CAR) in response to chemical exposure. 48 hours after plating, the culture medium was replaced with HepaRG Serum-Free Incudtion Media. Cells were exposed to each test chemical in duplicate and maintained in CO2 incubators for another 48 hours. Chemical plates were thawed to room temperature and 200x concentrations of treatment groups were prepared. 8-point conentration-reponse curves were made with the highest exposure at 100 uM, followed by half-log dilutions, all in 0.5% DMSO. Each test plate contained variouse controls, induction positive controls (1mM phenobarbital), cytotoxicity positive controls ([…] aflatoxin B1), vehicle controls (0.5% DMSO), and total lysis controls (0.5% DMSO). Cell morphology images were taken using an Essen IncuCyte FLR automated microscope, with six 96-well plates imaged in about 24 minutes. Images were captured and exported and JPEG files. Spent culture media was transfered to black-well plates for the LDH assay, and remaining media was sorted at -80 C for later use. Cells were treated with RLT buffer and frozen until shipped for gene expression analysis. Total RNA was isolated from the cell suspension in 75 uL of Buffer RLT (Qiagen, Germantown, MD 20874) by Quintiles/Expression Analysis (Durham, NC) using a custom isolation procedure. Total RNA from each plate well was transferred to a preamplification plate. Fluidigm's 96.96 Dynamic ArrayTM (Fluidigm, Amsterdam, the Netherlands) technology was used for gene expression analyses by quantitative reverse transcription polymerase chain reaction (qRT-PCR, performed by Quintiles/Expression Analysis, Durham, NC)89. Standard TaqManTM Assays (Applied Biosystems/ThermoFisher Scientific, Foster City, CA) were used to assess the expression of 93 genes selected based on their selectivity and sensitivity to important hepatic receptors known to be modulated by environmental chemicals; importance in human hepatocyte functionality; and hepatotoxicity. […]
Take `C=CC1(C)OC(=O)N(c2cc(Cl)cc(Cl)c2)C1=O` (stereo not given): the compound was called inactive.
On the same count and under the same terms, the value for `Cc1cc(Cl)ccc1OCC(=O)O` was “inactive”; that for `CCCN(CCC)c1c([N+](=O)[O-])cc(S(N)(=O)=O)cc1[N+](=O)[O-]` was “inactive”; that for `C#CCOS(=O)OC1CCCCC1Oc1ccc(C(C)(C)C)cc1` (stereo not given) was “inactive”.
Same read-out and setting: the value for `CNC(=S)S` was “inactive”; that for `COC(=O)c1ccccc1C(=O)OC` was “inactive”.
Same read-out and setting: the entry for `CCNc1nc(Cl)nc(NCC)n1` is “inactive”; for `CCCCNC(=O)OCC#CI` it is “inactive”.
For the compound `CCOP(=S)(OCC)SCn1c(=O)oc2cc(Cl)ccc21`, the result was inactive.
Still for that read-out and setting: the value for `N#CC(CCc1ccc(Cl)cc1)(Cn1cncn1)c1ccccc1` (stereo not given) was “inactive”; that for `CC(C)(C)c1ccc(CSc2cnn(C(C)(C)C)c(=O)c2Cl)cc1` was “inactive”.
Same read-out and setting: the value for `CCCCNC(=O)n1c(NC(=O)OC)nc2ccccc21` was “inactive”; that for `CC1COC(Cn2cncn2)(c2ccc(Oc3ccc(Cl)cc3)cc2Cl)O1` (stereo not given) was “inactive”.
Still for that read-out and setting: the entry for `CCc1nn(C)c(C(=O)NCc2ccc(C(C)(C)C)cc2)c1Cl` is “inactive”; for `O=C(O)COc1nc(Cl)c(Cl)cc1Cl` it is “inactive”.
Consider `CCCCC(CC)COC(=O)c1ccccc1C(=O)OCC(CC)CCCC` (stereo not given), for which the call was inactive.
With `Oc1ccccc1-c1ccccc1`, the outcome was inactive.
On the same count and under the same terms, the value for `CS/C(C)=N/OC(=O)N(C)SN(C)C(=O)O/N=C(\C)SC` was “inactive”; that for `COc1nc(NC(C)C)nc(NC(C)C)n1` was “inactive”; that for `C=CCC1=C(C)[C@@H](OC(=O)[C@@H]2[C@@H](C=C(C)C)C2(C)C)CC1=O` was “inactive”.
On the same count and under the same terms, the value for `Cc1c(F)c(F)c(COC(=O)C2C(/C=C(\Cl)C(F)(F)F)C2(C)C)c(F)c1F` (stereo not given) was “inactive”; that for `CCCCOC(=O)c1ccccc1C(=O)OCCCC` was “inactive”.
For the compound `C=CCC1=C(C)C(OC(=O)C2C(C=C(C)C)C2(C)C)CC1=O` (stereo not given), the compound was called inactive.
The term AC50 denotes the concentration at which the activity in the assay is half-maximal. `Cc1ccc(-c2c(Cl)nc(C#N)n2S(=O)(=O)N(C)C)cc1`: the AC50 is 6.29 nM (active).
In the case of `Fc1ccc(Oc2ccnc3cc(Cl)cc(Cl)c23)cc1`, the compound was called inactive.
Take `CCON=C(CC)C1=C(O)CC(c2c(C)cc(C)cc2C)CC1=O` (stereo not given): the call was inactive.
Same read-out and setting: the entry for `CCOC(=O)CC(SP(=S)(OC)OC)C(=O)OCC` (stereo not given) is “inactive”.
Still for that read-out and setting: the value for `COP(N)(=O)SC` (stereo not given) was “inactive”.
Same read-out and setting: the value for `CCOc1cc(Oc2ccc(C(F)(F)F)cc2Cl)ccc1[N+](=O)[O-]` was “inactive”; that for `O=C(Nc1ccccc1)Nc1ccnc(Cl)c1` was “inactive”; that for `COC(=O)C=C(C)OP(=O)(OC)OC` was “inactive”.
On to `N#Cc1nn(-c2c(Cl)cc(C(F)(F)F)cc2Cl)c(N)c1S(=O)C(F)(F)F` (stereo not given), for which the outcome was inactive.
The same measure, in the same setting: the value for `CON(C)C(=O)Nc1ccc(Cl)c(Cl)c1` was “inactive”; that for `CN(C)C(=S)SSC(=S)N(C)C` was “inactive”.
Same read-out and setting: the value for `COC(=O)C(C)Oc1ccc(Oc2ccc(Cl)cc2Cl)cc1` (stereo not given) was “inactive”; that for `CO/C=C(/C(=O)OC)c1ccccc1Oc1cc(Oc2ccccc2C#N)ncn1` was “inactive”; that for `O=C(O)c1nc(Cl)ccc1Cl` was “inactive”.
The same measure, in the same setting: the entry for `OC(c1ccc(Cl)cc1)(c1cncnc1)c1ccccc1Cl` (stereo not given) is “inactive”; for `CC1=C(C(=O)Nc2ccccc2)SCCO1` it is “inactive”; for `CCNc1nc(Cl)nc(NC(C)C)n1` it is “inactive”.
